# High-throughput results: PubChem BioAssay, National Center for Advancing Translational Sciences (NCATS)
# HCMV inh – inhibitors of human cytomegalovirus; HFF cells, HCMV-luciferase reporter, 72 h; stronger effect = lower value; activity change, negative = inhibition, % at 57.5 µM; actives 4.5% (n = 410,000); AID 1259415; in the data active = activity change below about -60%; inconclusive = no clear call, values can overlap the other calls; inactive = above about -39%
#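 Screen run at 2 compound doses on HFFs infected with reporter HCMV, MOI 1 PFU/cell. Luciferase activity from cell lysates at 72 h post infection gave inhibition relative to buffer-only and Salinomycin wells.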
# FMDV inh – antivirals against foot and mouth disease virus | FMDV antiviral cell-based qHTS | Potency, µM (top dose mostly 57.9 µM), inactives show top-dose activity change, negative = inhibition, hits mostly inhibitors | actives 1.2% (n = 410,000); calls by dose curve; tested in HEK293T cells; note: read-out not given here; potency is the fitted concentration of half-maximal effect; nearly all actives have a fitted effect of over 45% in size
# MARV entry inh – Marburg virus entry inhibition. Marburg virus pseudotyped entry inhibition, cell reporter. Potency, µM (highest dose often 37.8 µM), for the others: top-dose activity change, negative = inhibition, actives largely listed as inhibitors. actives 1.8% (n = 300,000). AID 540276; calls by dose curve; tested in HEK293 cells; note: potency is the fitted concentration of half-maximal effect
# HCV inhibitor – blocks hepatitis C virus; AID 651820; actives 3.4% (n = 340,000); Huh7.5.1 HCVcc-Cre infection, luciferase reporter, 44 h; Potency, µM (highest dose often 41.8 µM), for inactives: top-dose activity change, negative = inhibition, actives largely listed as inhibitors; active = well fitted inhibition curve with a large enough effect; inconclusive = small, poorly fitted or top-dose-only effect, or another doubt; inactive = no such curve, though single readings can be large or run the other way; note: potency is the fitted concentration of half-maximal effect
#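 HCVcc-Cre virus at an moi near 0.5 was added right after compound to cells cultured 4 h from seeding (1,000 cells/well). Luciferase activity was determined 44 h later, 15 min after substrate addition at RT.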
# LASV entry inh – inhibitors of Lassa virus binding or cell entry; Potency, µM (doses to about 37.9 µM), for inactives: at the top dose activity change, negative = inhibition, actives largely listed as inhibitors; Lassa virus pseudotype entry inhibition, cell reporter; AID 540256; actives 1.2% (n = 300,000); calls by dose curve; tested in HEK293 cells; note: potency is the fitted concentration of half-maximal effect; nearly all actives have a fitted effect of over 50% in size
# Numbers without * were called inactive; ? = inconclusive; · = no result given; [ ] = another dose, or the depositor's remark. Hits are enriched below; roughly 7.9% of the tested compounds scored in any of these assays. % is set by controls: 0 for no effect and ±100 for the full control effect.
SMILES,HCMV inh,FMDV inh,MARV entry inh,HCV inhibitor,LASV entry inh
COc1ccc(-c2noc3c2-c2nc(-c4ccccc4F)sc2CC3)cc1,-16.3,-20.1%,·,?,·
CC(=O)OC[C@H]1O[C@H](CC=NOC[C@@H](O)COCc2ccco2)C=C[C@H]1OC(C)=O,·,·,0.7%[14.2 µM],·,·
COc1ccc(S(=O)(=O)Nc2cc3c4c(oc3c3ccccc23)CCCC4=O)cc1,-6.3,1.4%,?,?,7.08µM*
CC(C)S(=O)(=O)c1csc(NC(=O)Nc2cccc([N+](=O)[O-])c2)c1Cl,6.0,?,·,25.1µM*,·
CC/C(=C\c1ccc(N(C)C)cc1)c1ccncc1,-23.5,-21.9%,?,?,-13.8%[46.1 µM]
CCCCN1C(=O)C(CC(=O)NCC2CCCCC2)CC(C(=O)N(C)C)=C1C (configuration not stated),-105.3*,-1.2%,·,·,·
CCN(CC)C(=S)Nc1ccc(Cl)c(Cl)c1,-65.8*,48.1%,-31.5%,?,10.7%
CCOc1ccccc1Nc1ncnc2ccc(Br)cc12,-29.7,-25.8%,?,22.4µM*,-3.6%[46.1 µM]
N#CCN(C(=O)CSc1nnc(C2CC2)n1C1CC1)c1ccccc1,63.2,-4.9%,·,·,·
COC(=O)C/C=C/[C@@H](C)[C@@H](/C=N/OC[C@@H](O)COCc1ccco1)OC,·,·,-14.0%[14.2 µM],·,·
CC(=O)OC1CCC2(C)C3CCC4(C)C(C(C)=O)CCC4C3CC3OC32C1 (configuration not stated),-61.1*,-16.7%,4.4%[46.1 µM],6.7%,-1.1%[46.1 µM]
CC(OC(=O)c1ccc(Cl)c(S(N)(=O)=O)c1)C(=O)NCC1CCCCC1 (configuration not stated),-87.0*,2.6%,·,?,·
Cc1c(OCC(=O)NCc2ccncc2)ccc2c3c(c(=O)oc12)CCCC3,-30.0,-16.2%,·,?,·
Cc1cccc(C)c1NC(=O)CCC(=O)N1Cc2ccccc2Oc2ncccc21,12.6,-5.2%,·,·,2.5%[46.1 µM]
Cc1ccc(S(=O)(=O)N2CCN(c3nc(CN4CCCC4)nc4sc(C)c(C)c34)CC2)cc1,0.0,-22.1%,·,?,·
Cc1cc2nc(Sc3c([N+](=O)[O-])nc(C)n3Cc3ccccc3)[nH]c2cc1C,12.1,31.6µM*,?,-12.3%,1.3%
COc1ccc(CNC(=O)c2cnn(-c3nccc(-c4ccco4)n3)c2C)cc1OC,·,35.0%,·,·,·
O=C(CSCC(=O)N1CCOCC1)Nc1nc(-c2ccc3c(c2)OCO3)cs1,95.3,16.1%,·,-21.8%,·
Cc1cc(Br)c(NC(=O)CCl)c(Br)c1,-65.8*,?,?,-15.4%,-14.2%
COc1cccc(N2CCN(C(=O)c3ccc(Cl)c(NC4=NC5CS(=O)(=O)CC5S4)c3)CC2)c1 (configuration not stated),-11.3,-17.1%,-6.8%[46.1 µM],15.0%,-6.1%[46.1 µM]
O=Cc1c2c(cc3ccc(Cl)cc13)CCC2,2.9,·,·,·,·
COc1cc(=O)n2c(c1C(=O)NC(C)c1ccco1)CCN(Cc1ccccc1C(F)(F)F)CC2 (configuration not stated),·,-9.5%,·,·,·
COc1ccc(-c2csc(N)n2)cc1,-7.0,40.7%,?,?,-21.3%
CCOC(=O)C(CC1=CS(=O)(=O)c2ccc(Cl)cc21)(NC(C)=O)C(=O)OCC,-17.3,-5.3%,·,·,·
COc1ccccc1N1CCN(c2ccnc3cc(Cl)ccc23)CC1,-63.3*,-11.4%,?,?,?
SMILES,HCMV inh,FMDV inh,MARV entry inh,HCV inhibitor,LASV entry inh
CN(C)CCNC(=O)C1CCN(Cc2cc3ccccc3n2Cc2ccccc2)CC1,-101.4*,·,·,·,?
COc1cc(/C=N/NC(=O)c2cccnc2)ccc1OS(=O)(=O)c1ccc(C)cc1,-37.8,1.9%,-18.1%,-0.9%,1.2%
Cc1ccc2nc(SCC(=O)O)nc(C)c2c1,48.8,·,-0.4%,11.0%,5.8%
CC(=O)Nc1ccc(OCc2cc(=O)n3ccccc3n2)cc1,34.9,29.2%,·,·,20.2%[46.1 µM]
CCCNC(=O)C1(C)CCN(Cc2cc(-c3ccccc3)on2)C1 (configuration not stated),-6.3,9.0%,·,·,·
O=C(Nc1nccs1)C1CC=CCC1C(=O)OCC(F)(F)C(F)F (configuration not stated),2.7,-6.6%,·,11.5%,·
CC(=O)Nc1sc2c(c1C(c1ccc(Cl)cc1)N1CCOCC1)CCCC2 (configuration not stated),-94.3*,?,?,1.5%,?
COc1ccc(CC(=O)OCC(=O)Nc2ccc(Cl)cc2C)cc1,44.1,-18.7%,17.2%,20.2%,?
CC1(C)CC2CC(C)(CN2/C=N/c2sc3c(c2C#N)CC(C)(C)NC3(C)C)C1 (configuration not stated),-88.2*,0.0%,?,?,?
OC(c1ccco1)c1nc(-c2ccc(F)c(Cl)c2)cs1 (configuration not stated),-64.7*,37.5%,·,·,·
CC(C)(C)c1ccc(C(=O)NNC(=S)NC(=O)c2cccnc2)cc1,?,5.2%,?,?,?
CCN(C1CCCCC1)S(=O)(=O)c1cc2c3c(c1)CCN3C(=O)CC2,-11.3,-9.0%,-1.5%[46.1 µM],8.5%,-9.5%
O=C1c2cccc3cc([N+](=O)[O-])cc(c23)C(=O)N1CC1CCCO1 (configuration not stated),-63.2*,-21.4%,-2.2%,?,-3.7%
COC(=O)c1cc(Br)c(=O)n(CCN2CCCCC2)c1,15.7,6.3%,0.0%,-2.1%,-1.2%
O=S(=O)(c1ccc2ccccc2c1)N1CCN(c2ccc(O)cc2)CC1,-65.9*,28.6%,·,?,·
COc1cc(OC)nc(Nc2nc(C(N)Cc3ccc(C(F)(F)F)cc3)cs2)n1 (configuration not stated),-85.2*,-23.1%,·,·,·
COc1cccc(/C=C2\SC(=S)N(CCC(=O)Nc3ccc(O)cc3)C2=O)c1,31.7,38.5%,·,?,·
COc1cc(OC)c(OC)cc1CN1CCN(Cc2cccn2C)CC1,16.6,-5.9%,20.6µM*,-7.8%,-0.5%
CCn1c(C)nc2cc(-c3nc4n(n3)Cc3ccccc3-4)ccc21,·,0.794µM*,?,-25.1%,?
O=C1c2cccc(-c3ccc(C(F)(F)F)cc3)c2C2CC=CCN12 (configuration not stated),-30.1,?,·,·,·
CCOc1ccc(S(=O)(=O)NCCc2sc3nc(-c4ccc(F)cc4)nn3c2C)cc1,?,-18.4%,·,·,?
O=C(CNC(=O)c1cccc(F)c1)NC1CC1,19.4,-11.3%,7.1%,?,-1.2%
CCCC/C=C1/CCC(CN(C)C)C1=O (configuration not stated),·,28.2µM*,5.4%,?,6.6%[46.1 µM]
O=c1c2ccccc2nc2n1CCS2(=O)=O,13.6,31.6µM*,23.4%[46.1 µM],11.7%,?
CC1(C)Cc2c(sc(N)c2C#N)C(C)(C)N1,1.4,9.7%,·,0.5%,·
O=C(COc1cc(F)ccc1[N+](=O)[O-])Nc1ccc(N2CCCCC2)cc1,-25.8,?,?,?,1.4%
Cc1cc(C)nc(SCc2nnc(SCC(=O)Nc3nccs3)n2C)n1,8.2,-16.7%,?,4.8%,-0.3%
Cc1nc(NCc2ccco2)c2c3c(sc2n1)CCC3,-70.3*,?,?,-15.1%,-2.9%
O=c1c2ccccc2nc2c3ccccc3c3nncn3n12,?,?,-4.3%,-0.2%,1.5%
